Assay results taken from PubChem BioAssay.
Unmarked numbers belong to inactive results. Active and inactive are the calls of the source.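 The calls were made as follows: active = growth inhibition above 50% at the single 2 µM test dose, taken to imply half-maximal potency below 2 µM; inactive = the rest.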

Assay: antimalarial activity against Dd2 strain (AID 2302);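 also: 0% = DMSO untreated growth and 100% = chloroquine plus artemisinin killed control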
Conditions: P. falciparum Dd2 in RBCs, LDH growth readout, 72 h; at 2 µM; active compounds read high
Work on O=C(Nc1ccc(-c2nc3ccccc3[nH]2)cc1)c1ccc(S(=O)(=O)N2CCc3ccccc32)cc1 yielded a growth inhibition of 34%. Work on CCCCNCc1ccc(-c2nc(CN(Cc3ccc(Cl)c(Cl)c3)S(=O)(=O)c3ccc(NC(C)=O)cc3)cs2)cc1 yielded a growth inhibition of 20%. For CCCCCCCN1CC[C@@H](CCCc2ccnc3ccc(OCC4CCCNC4)cc23)[C@@H](CC)C1 (some centres undefined), the growth inhibition was 100% (active). In the case of COc1ccc(NC(=O)NC2CCN(c3ccnc4cc(Cl)ccc34)C2)cc1 (centres undefined), the growth inhibition is reported as 69% (active). For CCOc1ccc2c(NN=Cc3cc(OC)c(OC)cc3OC)cc(C)nc2c1, the growth inhibition was 97% (active). With CCc1cc(NC2CCN(C)CC2)nc(Nc2ccc(C)cc2)n1 the growth inhibition was 11%. In the case of O=C(CCC1CCCC1)N(Cc1ccc(-c2ccc(CNCCc3ccccc3)cc2)cc1)C1CCCNC1 (centres undefined), the growth inhibition is reported as 71% (active). With Cc1cc(C(=O)Nc2ccc3c(c2)CCN3C2CCN(Cc3cc(F)cc(F)c3F)C2)no1 (centres undefined) the growth inhibition was 96% (active). In the case of CC(C)C(C(=O)Nc1ccc(S(=O)(=O)N(C)C)cc1)c1ccc(Cl)cc1 (centres undefined), the growth inhibition is reported as 98% (active). With CCCC1N=C(N)N=C(N)N1c1ccc(OC)cc1 (centres undefined) the growth inhibition was 4%. For CSc1cccc(NC(=O)c2cc3ccccc3oc2=O)c1, the growth inhibition was 75% (active). With CCc1c[nH]c2c(N3CCCCS3(=O)=O)cc(C(=O)N[C@@H](Cc3ccccc3)[C@H](O)CNCc3cccc(OC)c3)cc12 the growth inhibition was 91% (active). CCn1c(-c2nonc2N)nc2c(C#CC(C)(C)O)ncc(OCCNCCc3ccc(OC)cc3)c21 gave a growth inhibition of 44%. With O=C(CCc1nc2c(cnn2-c2ccccc2)c(=O)[nH]1)NC1CCSc2ccccc21 (centres undefined) the growth inhibition was 52% (active).
